{"source": "PubChem BioAssay (NCATS)", "key": {"[1]": {"biological_target": "Guanine nucleotide-binding protein G(i) subunit alpha-1 (Homo sapiens) (UniProt P63096)", "sequence (P63096 whole entry, looked up)": "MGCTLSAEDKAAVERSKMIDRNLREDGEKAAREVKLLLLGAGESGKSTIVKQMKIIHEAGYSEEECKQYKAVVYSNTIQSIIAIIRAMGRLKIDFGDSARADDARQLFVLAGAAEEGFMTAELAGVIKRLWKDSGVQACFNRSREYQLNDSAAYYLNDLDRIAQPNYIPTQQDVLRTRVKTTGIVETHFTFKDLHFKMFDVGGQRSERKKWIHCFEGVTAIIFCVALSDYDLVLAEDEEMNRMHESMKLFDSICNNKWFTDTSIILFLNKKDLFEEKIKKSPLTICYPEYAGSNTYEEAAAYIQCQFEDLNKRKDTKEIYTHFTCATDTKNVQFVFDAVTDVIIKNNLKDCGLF", "experiment": "qHTS Assay for Inhibitors of RGS12 GoLoco Motif Activity (Green Fluorophore) (AID 879);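 further: negative values mean loss of peptide binding seen as reduced polarization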", "procedure,_shortened": "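Fluorescence polarization assay: 50 nM Gαi1 with 10 nM FITC-labeled RGS12 GoLoco peptide in 10 mM Tris pH 7.5, 150 mM NaCl, 0.1 mM GDP, 0.05% NP40, 10 min at room temperature with compound.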"}, "[2]": {"biological_target": "Cytochrome P450 3A4 (Homo sapiens) (UniProt P08684)", "sequence (P08684 whole entry, looked up)": "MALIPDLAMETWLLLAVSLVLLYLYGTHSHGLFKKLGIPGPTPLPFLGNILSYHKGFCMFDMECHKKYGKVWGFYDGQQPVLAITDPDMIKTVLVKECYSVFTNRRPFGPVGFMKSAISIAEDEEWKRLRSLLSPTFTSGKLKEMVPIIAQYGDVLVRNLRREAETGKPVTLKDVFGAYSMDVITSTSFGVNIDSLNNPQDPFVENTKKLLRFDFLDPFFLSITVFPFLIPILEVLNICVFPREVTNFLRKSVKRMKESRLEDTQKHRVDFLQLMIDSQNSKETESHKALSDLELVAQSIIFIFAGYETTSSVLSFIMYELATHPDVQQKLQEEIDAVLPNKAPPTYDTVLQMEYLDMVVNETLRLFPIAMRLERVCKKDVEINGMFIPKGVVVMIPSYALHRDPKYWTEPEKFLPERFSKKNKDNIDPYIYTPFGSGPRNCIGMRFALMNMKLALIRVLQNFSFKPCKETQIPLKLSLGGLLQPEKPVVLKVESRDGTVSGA", "experiment": "qHTS Assay for Activators of Cytochrome P450 3A4 (AID 885); further: nearly all actives have a fitted effect of over 65% in size", "procedure,_shortened": "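Steps: enzyme/substrate mix dispensed; compound added, 10 min RT; NADPH regeneration solution added, 60 min RT; luciferin detection buffer stops reaction; 20 min later luminescence measured.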"}, "[3]": {"experiment": "qHTS Assay for Identification of Small Molecule Antagonists for NFkB Signaling Pathway (AID 895; active means well fitted inhibition curve with a large enough effect in the signal ratio, with a control signal flat, not every such curve was filed as active; the % refers to the signal ratio; further: potency means the concentration at half of the fitted maximal effect)", "procedure,_shortened": "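Beta-lactamase reporter read-out (460 and 530 nm emission ratio, 405 nm excitation, 2 hrs substrate loading RT) after 5 hr stimulation with 10 pM TNF alpha in compound-treated NFkB-bla ME-180 cells in low-serum medium.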"}, "[4]": {"experiment": "Confirmation and Secondary Assay for Modulators of Hemoglobin Beta Chain Splicing at IVS2 654 locus (AID 910);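 further: HeLa cells stably carrying EGFP split by mutant beta-globin IVS2-654 intron; per-well total GFP intensity by laser scanning cytometry after 2-day treatment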", "procedure,_shortened": "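Readout: per-well total peak green fluorescence (488 nm ex, 500–520 nm em) from objects 5–250 µm, reflecting correct splicing of an EGFP-654 reporter. Compounds were applied for 2 days at 37 °C to overnight-plated HeLa EGFP-654 cells; controls were DMSO and 500 nM IVS2-654 PNA.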"}, "[5]": {"experiment": "Cellular Toxicity (caspase-3) HepG2 (AID 654)", "procedure,_shortened": "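HepG2 cells (1500/well) in complete medium were treated with compounds for 16 hr at 37 °C. Caspase-3/7 activity was then read as luminescence from peptide-aminoluciferin cleavage. AC50 came from Hill fits, normalized to DMSO and 100 uM tamoxifen.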"}, "[6]": {"experiment": "Cellular Toxicity (caspase-3) Jurkat (AID 655)", "conditions": "Jurkat caspase-3 activation, luminescence; caspase-3 activation: at 92.2 µM (top of the series), DMSO = 0%, tamoxifen = 100%", "procedure,_shortened": "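Jurkat cells (5000/well) in complete medium exposed 16 h at 37 C; caspase-3/7 activity read by Caspase-Glo luminescence after 20 min at room temperature. Normalized to DMSO and 100 uM tamoxifen; AC50 from Hill fits.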"}, "[7]": {"experiment": "Cellular Toxicity (caspase-3) HUV-EC-C (AID 656)", "procedure,_shortened": "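HUV-EC-C cells (1000/well) in complete medium, compound-treated 16 h at 37 °C; caspase-3/7 activity read by Caspase-Glo 3/7 luminescence. Normalized to DMSO (basal) and 100 uM tamoxifen (100%); AC50 from Hill-equation concentration-response fits.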"}, "[8]": {"experiment": "Cellular Toxicity (caspase-3) SHSY5Y (AID 657)", "procedure,_shortened": "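SH-SY5Y human neuroblastoma cells, 1500/well, exposed to compound for 16 hours at 37 °C in complete medium. Caspase-3/7 activity read by Caspase-Glo luminescence after 1 hr at room temperature, normalized to DMSO and 10 uM staurosporine; AC50 from Hill fit.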"}, "[9]": {"experiment": "Cellular Toxicity (caspase-3) BJ (AID 658)", "procedure,_shortened": "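Readout: Caspase-Glo 3/7 luminescence increase in BJ cells after 16 hr treatment at 37 °C. Staurosporine and tamoxifen served as positive controls; AC50 values came from Hill modelling of data normalized to DMSO and 10 uM staurosporine.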"}, "[10]": {"experiment": "Cellular Toxicity (caspase-3) MRC-5 (AID 659)", "procedure,_shortened": "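Concentration-dependent caspase 3/7 activation is measured in human normal lung fibroblasts (MRC-5) following 16-hour treatment. AC50 values come from standard Hill-equation modeling of luminescence normalized to DMSO and 10 uM staurosporine.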"}, "[11]": {"experiment": "Cellular Toxicity (caspase-3) SK-N-SH (AID 661)", "procedure,_shortened": "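SK-N-SH human neuroblastoma cells (1500/well) were treated with compounds for 16 hr at 37 °C in complete medium; caspase 3/7 activity was read by Caspase-Glo luminescence. AC50 came from Hill fits of data normalized to DMSO and 10 uM staurosporine.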"}, "[12]": {"experiment": "Cellular Toxicity (caspase-3) H-4-II-E (AID 663)", "conditions": "H-4-II-E rat hepatoma, scaled: DMSO 0%, 100 µM tamoxifen 100%; at 92.2 µM (top of the series)", "procedure,_shortened": "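Apoptosis induction is scored as increased luminescence from caspase 3/7 substrate cleavage in rat hepatoma H-4-II-E cells exposed to compound for 16 hr. Activity is scaled between DMSO and 100 uM tamoxifen.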"}, "[13]": {"experiment": "Cellular Toxicity (caspase-3) Hek293 (AID 664)", "procedure,_shortened": "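HEK293 cells were exposed to compounds in complete medium for 16 hr at 37 °C, then caspase-3/7 activity was read by Caspase-Glo 3/7 luminescence after 20 min at room temperature. Data normalized to DMSO and 100 uM tamoxifen; AC50 from Hill fits.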"}, "[14]": {"experiment": "Cellular Toxicity (caspase-3) NIH 3T3 (AID 666)", "procedure,_shortened": "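Mouse NIH 3T3 fibroblasts (1000 cells/well) were treated with compound for 16 hr at 37°C in complete medium; caspase-3/7 activity was read by Caspase-Glo luminescence. Normalized to DMSO and 100 uM tamoxifen; AC50 from Hill fits.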"}, "[15]": {"experiment": "Cellular Toxicity (caspase-3) Renal Proximal Tubule (AID 667)", "procedure,_shortened": "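Freshly isolated primary rat kidney proximal tubule cells, 1000/well, treated 16 hr at 37 °C, then Caspase-Glo 3/7 luminescence after 1 hr. Normalized to DMSO and 10 uM staurosporine; AC50 from Hill fit.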"}, "[16]": {"biological_target": "Cytochrome P450 3A4 (Homo sapiens) (UniProt P08684)", "experiment": "qHTS Assay for Inhibitors and Substrates of Cytochrome P450 3A4 (AID 884); further: nearly all actives have a fitted effect of over 50% in size", "procedure,_shortened": "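20 nM human CYP3A4 with 25 uM Luciferin-PPXE (at KM) in 200 mM KPO4, preincubated 10 min with compound; NADPH regeneration started a 60 min RT reaction. Luciferin detected by luminescence, normalized to 57 uM ketoconazole as full inhibition.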"}, "[17]": {"experiment": "Cellular Toxicity (caspase-3) Mesangial (AID 660)", "procedure,_shortened": "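Human renal glomerular mesangial cells (1000/well) were treated with compounds for 16 h at 37 °C in complete medium, then caspase 3/7 activity was read by Caspase-Glo luminescence. Data were normalized to DMSO and 100 uM tamoxifen; AC50 from Hill fits.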"}, "[18]": {"biological_target": "Cytochrome P450 2D6 (Homo sapiens) (UniProt P10635)", "sequence (P10635 whole entry, looked up)": "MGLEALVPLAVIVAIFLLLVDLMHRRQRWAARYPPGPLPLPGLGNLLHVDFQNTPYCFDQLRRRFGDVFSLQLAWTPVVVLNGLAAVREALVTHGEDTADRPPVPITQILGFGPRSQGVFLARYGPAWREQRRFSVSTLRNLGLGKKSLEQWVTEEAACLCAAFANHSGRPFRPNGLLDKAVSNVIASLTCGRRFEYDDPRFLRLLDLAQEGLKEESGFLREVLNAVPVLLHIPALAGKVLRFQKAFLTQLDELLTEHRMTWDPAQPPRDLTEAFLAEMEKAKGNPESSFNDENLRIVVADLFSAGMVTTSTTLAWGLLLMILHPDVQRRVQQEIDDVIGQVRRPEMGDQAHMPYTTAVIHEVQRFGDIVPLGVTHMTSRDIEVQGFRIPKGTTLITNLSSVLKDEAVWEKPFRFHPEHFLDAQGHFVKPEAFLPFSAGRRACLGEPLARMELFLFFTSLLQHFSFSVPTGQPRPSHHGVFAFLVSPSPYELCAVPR", "experiment": "qHTS Assay for Inhibitors and Substrates of Cytochrome P450 2D6 (AID 891); further: potency means the concentration at half of the fitted maximal effect; nearly all actives have a fitted effect of over 60% in size", "procedure,_shortened": "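Human CYP2D6 (5 nM) with 30 uM Luciferin-ME EGE (at Km) in 100 mM KPO4, compound preincubated 10 min, then NADPH regeneration system for 60 min at room temperature. Luciferin read by luminescence; normalized to 1.43 uM quinidine.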"}}, "note": "Where “and” joins values, the source holds several entries; their conditions need not be identical. Identical values can stand only once. Values without a mark were called inactive. Records with an inconclusive call do not appear. Where a call stands in place of a potency, no number is given. Calls of active or inactive are those of the source. Unless noted, the call rests on the fitted dose curve; in most records, active means well fitted curve in the direction sought with a large enough effect; inconclusive means small, poorly fitted or top-dose-only effect, or another doubt; inactive means no such curve, though single readings can be large; an effect the other way counts as inactive or inconclusive.", "data": [{"molecule": "NCC(CC(=O)O)c1ccc(Cl)cc1", "note": "(stereo unspecified)", "values": [{"measurement": "outcome", "setting": "[1]", "result": "inactive"}, {"measurement": "outcome", "setting": "[2]", "result": "inactive"}, {"measurement": "Potency", "setting": "[3]", "result": "5.62 µM (active)"}, {"measurement": "outcome", "setting": "[4]", "result": "inactive"}]}, {"molecule": "Oc1cccc2cccnc12", "values": [{"measurement": "Potency", "setting": "[5]", "result": "inactive"}, {"measurement": "caspase-3 activation", "setting": "[6]", "result": "7.85% and 22.6%"}, {"measurement": "outcome", "setting": "[7]", "result": "inactive"}, {"measurement": "Potency", "setting": "[8]", "result": "inactive"}, {"measurement": "outcome", "setting": "[9]", "result": "inactive"}, {"measurement": "outcome", "setting": "[10]", "result": "inactive"}, {"measurement": "outcome", "setting": "[11]", "result": "inactive"}, {"measurement": "caspase-3 activation", "setting": "[12]", "result": "5.58% and 5.31%"}, {"measurement": "outcome", "setting": "[13]", "result": "inactive"}, {"measurement": "outcome", "setting": "[14]", "result": "inactive"}, {"measurement": "outcome", "setting": "[15]", "result": "inactive"}, {"measurement": "Potency", "setting": "[16]", "result": "inactive"}, {"measurement": "outcome", "setting": "[4]", "result": "inactive"}]}, {"molecule": "CNCC(O)c1ccc(O)cc1", "note": "(stereo unspecified)", "values": [{"measurement": "Potency", "setting": "[5]", "result": "inactive"}, {"measurement": "caspase-3 activation", "setting": "[6]", "result": 2.25, "unit": "%"}, {"measurement": "outcome", "setting": "[7]", "result": "inactive"}, {"measurement": "Potency", "setting": "[8]", "result": "inactive"}, {"measurement": "outcome", "setting": "[9]", "result": "inactive"}, {"measurement": "outcome", "setting": "[10]", "result": "inactive"}, {"measurement": "outcome", "setting": "[17]", "result": "inactive"}, {"measurement": "outcome", "setting": "[11]", "result": "inactive"}, {"measurement": "caspase-3 activation", "setting": "[12]", "result": -0.124, "unit": "%"}, {"measurement": "outcome", "setting": "[13]", "result": "inactive"}, {"measurement": "outcome", "setting": "[14]", "result": "inactive"}, {"measurement": "outcome", "setting": "[15]", "result": "inactive"}, {"measurement": "outcome", "setting": "[1]", "result": "inactive"}, {"measurement": "Potency", "setting": "[16]", "result": "inactive"}]}, {"molecule": "Clc1ccc(COC(Cn2ccnc2)c2ccc(Cl)cc2Cl)cc1", "note": "(stereo unspecified)", "values": [{"measurement": "caspase-3 activation", "setting": "[6]", "result": "99.7% (active)"}, {"measurement": "Potency", "setting": "[8]", "result": "inactive"}, {"measurement": "outcome", "setting": "[9]", "result": "inactive"}, {"measurement": "outcome", "setting": "[10]", "result": "inactive"}, {"measurement": "outcome", "setting": "[17]", "result": "inactive"}, {"measurement": "outcome", "setting": "[11]", "result": "inactive"}, {"measurement": "outcome", "setting": "[14]", "result": "inactive"}, {"measurement": "outcome", "setting": "[15]", "result": "inactive"}, {"measurement": "outcome", "setting": "[2]", "result": "inactive"}, {"measurement": "outcome", "setting": "[4]", "result": "inactive"}]}, {"molecule": "Cc1ccc(S(=O)(=O)N[C@@H](CCCCN)C(=O)CCl)cc1", "values": [{"measurement": "outcome", "setting": "[1]", "result": "inactive"}, {"measurement": "Potency", "setting": "[3]", "result": "11.2 µM (active)"}]}, {"molecule": "Clc1cccc(N2CCNCC2)c1", "values": [{"measurement": "outcome", "setting": "[1]", "result": "inactive"}, {"measurement": "outcome", "setting": "[2]", "result": "inactive"}, {"measurement": "Potency", "setting": "[18]", "result": "3.98 µM (active)"}]}]}
